Shown are actives, neighbours in structure and some others; about 12% of the full set was active somewhere.
JMJD2A Tudor – JMJD2A Tudor domain (human) inhibition; AID 504339; AlphaScreen JMJD2A-Tudor / H3K4me3 peptide binding; O75164; 390,000 compounds, 4.4% hits; Potency, µM (top dose mostly 114 µM), most hits filed as inhibitors; also: nearly all actives have a fitted effect of over 50% in size
PLK1 PBD block – PLK1 (human) polo-box domain binding inhibition; 360,000 compounds, 2.8% hits; Plk1 PBD binding of FITC phosphopeptide, fluorescence polarization; P53350; Potency, µM, hits mostly inhibitors; also: series mostly up to about 57 µM; nearly all actives have a fitted effect of over 65% in size
G9a inh – G9a (human) methyltransferase inhibition; Potency, µM (highest dose often 102 µM), hits mostly inhibitors; Q96KQ7; 350,000 compounds, 8.8% hits; G9a H3K9 monomethylation, AlphaScreen, 2 h; AID 504332; also: nearly all actives have a fitted effect of over 75% in size
Target sequence (Q96KQ7 913-1193 limits assumed): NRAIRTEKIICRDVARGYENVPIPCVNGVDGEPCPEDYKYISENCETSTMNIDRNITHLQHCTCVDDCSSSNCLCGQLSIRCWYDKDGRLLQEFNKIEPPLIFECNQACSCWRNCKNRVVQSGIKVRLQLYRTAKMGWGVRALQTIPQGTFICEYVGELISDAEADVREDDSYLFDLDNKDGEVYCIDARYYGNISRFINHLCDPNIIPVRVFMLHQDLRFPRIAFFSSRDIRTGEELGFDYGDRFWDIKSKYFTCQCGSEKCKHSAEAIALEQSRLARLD
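Readings reflect AlphaScreen signal from monomethyl-H3K9 antibody detection. HMT at 20 nM; substrate b-H3K9 500 nM; cofactor SAM 20 uM; 2 h RT reaction; compounds tested as titrations in qHTS with 15 min preincubation.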
PI5P4Ka inh – blocks human PI5P4K alpha kinase activity; P48426; PI5P4Kalpha enzyme, ADP-Glo luminescence, 60 min; hits give low values; max response, %; 330,000 compounds, 1.2% hits; AID 652105; active = max response of -50% or lower; inconclusive = between -30% and -50%; inactive = -30% or higher; also: value at the top dose of about 77 µM
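PI5P4Kalpha ADP-Glo assay; 5 microM ATP final; 60 min RT reaction; HEPES pH 7.4/EGTA/CHAPS, 5% DMSO; controls lacking substrate or enzyme; luminescent end-point.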
HP1b chromo inh – inhibitors of HP1-beta chromodomain binding to methylated histone tails; Potency, µM (series often up to 114 µM), most hits filed as inhibitors; P83916; 390,000 compounds, 0.56% hits; AlphaScreen HP1-beta / biotin-H3K9me3 peptide binding; also: nearly all actives have a fitted effect of over 70% in size
Target sequence (P83916 whole entry, looked up): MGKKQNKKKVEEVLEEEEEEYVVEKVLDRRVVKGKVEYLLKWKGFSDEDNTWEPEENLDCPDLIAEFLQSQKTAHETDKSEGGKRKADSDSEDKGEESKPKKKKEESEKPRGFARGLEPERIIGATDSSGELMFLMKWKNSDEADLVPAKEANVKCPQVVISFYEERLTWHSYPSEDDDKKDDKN
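HP1-beta protein (50 nM final) preincubated 30 min at room temperature with biotinylated H3(1-18)K9me3 peptide (50 nM) in PBS pH 7.4, 0.01% Tween-20, then compound added for 30 min. AlphaScreen streptavidin donor/nickel chelate acceptor beads (10 ug/mL final), 30 min dark, luminescence read.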
BAZ2B block – blocks human BAZ2B; Q9UIF8; AlphaScreen BAZ2B-H3K14Ac peptide displacement; 360,000 compounds, 4.4% hits; Potency, µM (series often up to 114 µM), usual class: inhibitors; also: nearly all actives have a fitted effect of over 60% in size
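BAZ2B (50 nM) with biotin-H3(5-23)K14Ac peptide (50 nM) in PBS pH 7.4, 0.01% Tween-20, preformed 30 min, then compound 30 min at room temperature; top concentration 110uM. AlphaScreen streptavidin donor/nickel chelate acceptor beads (10 ug/mL final), 20 min dark, signal read.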
Numbers stand for hits; [ ] = dose if it differs, or a comment. Unless noted, calls follow the shape of the dose curve; as a rule, active = well fitted curve in the direction sought with a large enough effect; inconclusive = small, poorly fitted or top-dose-only effect, or another doubt; inactive = no such curve, though single readings can be large; an effect the other way counts as inactive or inconclusive.

Cc1nnc(N/N=C/c2ccco2)n1N was read as JMJD2A Tudor 25µM, PLK1 PBD block inactive, G9a inh inactive, PI5P4Ka inh inactive, HP1b chromo inh inactive and BAZ2B block inactive.
Screening NC(=O)c1cccnc1Oc1cccc(Cl)c1 returned JMJD2A Tudor 20µM, PLK1 PBD block 27µM, G9a inh inactive[12.7 µM], PI5P4Ka inh inactive, HP1b chromo inh inconclusive and BAZ2B block inactive.
Screening Cc1cccc(N2CCN(c3ncnc4c3nc3n4CCCCC3)CC2)c1C returned JMJD2A Tudor inactive, G9a inh inactive, HP1b chromo inh inactive and BAZ2B block inactive.
For CN(CC(=O)Nc1ccc(C#N)cc1)CC(=O)Nc1ccc(N2CCOCC2)cc1 the results were JMJD2A Tudor 40µM, PLK1 PBD block inactive, G9a inh inconclusive, PI5P4Ka inh inactive, HP1b chromo inh inactive and BAZ2B block inactive.
`COc1cc(/C=C/C(=O)O)cc(S(=O)(=O)N2CCN(S(=O)(=O)c3ccc(Cl)cc3)CC2)c1OC` gave JMJD2A Tudor inactive, PLK1 PBD block inactive, G9a inh inactive, PI5P4Ka inh inactive, HP1b chromo inh inactive and BAZ2B block inactive.
Screening CC(C)Sc1nc2c(c(=O)[nH]c(=O)n2C)n1CC(O)COc1ccccc1 (stereo not drawn) returned JMJD2A Tudor inactive, PLK1 PBD block 23.8µM, G9a inh 22.4µM, PI5P4Ka inh inactive, HP1b chromo inh inactive and BAZ2B block inactive.
For COc1ccc(C(=S)N2CCCC2)cc1 the results were JMJD2A Tudor inactive, PLK1 PBD block inactive, G9a inh inconclusive, PI5P4Ka inh inactive, HP1b chromo inh inactive and BAZ2B block inactive.
COc1ccc(N2CCN(C(=O)C3CCCN(S(=O)(=O)c4c(C)noc4C)C3)CC2)cc1 (stereo not drawn) was read as JMJD2A Tudor inactive, PLK1 PBD block inactive, G9a inh 32µM, PI5P4Ka inh inactive, HP1b chromo inh inactive and BAZ2B block inconclusive.
`CC1CCN(C(=O)CSc2nnc(NC(=O)Nc3ccccc3)s2)CC1` gave JMJD2A Tudor inactive, G9a inh 13µM, HP1b chromo inh inactive and BAZ2B block inactive.
For CCOC(=O)C1CCCCN1Cc1cc(Cl)ccc1O (stereo not drawn) the results were JMJD2A Tudor inactive, PLK1 PBD block inactive, G9a inh inactive, HP1b chromo inh inactive and BAZ2B block inactive.
`CSCc1c(C(=O)OCC(=O)c2ccc[nH]2)oc2ccccc12` gave JMJD2A Tudor inactive, PLK1 PBD block inactive, G9a inh 25µM, PI5P4Ka inh -76, HP1b chromo inh inactive and BAZ2B block inactive.
For CCOc1ccc(C(=O)Nc2cccc(C(=O)O)c2)cc1Cl the results were JMJD2A Tudor inactive, PLK1 PBD block inactive, G9a inh inactive, PI5P4Ka inh inactive, HP1b chromo inh inactive and BAZ2B block inactive.
For c1ccc2c(-c3nn[nH]n3)cccc2c1 the results were JMJD2A Tudor inactive, PLK1 PBD block inactive, G9a inh inactive, PI5P4Ka inh inactive, HP1b chromo inh inactive and BAZ2B block inactive.
`O=C(CNCc1ccc(Cl)cc1)NCc1ccco1` gave JMJD2A Tudor 79µM, PLK1 PBD block inactive, G9a inh 5.6µM, PI5P4Ka inh inactive, HP1b chromo inh inconclusive and BAZ2B block 50µM.
Screening O=C(Cc1ccc(Br)cc1)Nc1ccc(S(=O)(=O)Nc2ncccn2)cc1 returned JMJD2A Tudor inactive, PLK1 PBD block inactive, PI5P4Ka inh inactive, HP1b chromo inh inactive and BAZ2B block inactive.
O=C(C=Cc1ccco1)N1CCOCC1 was read as JMJD2A Tudor inactive, PLK1 PBD block inactive, PI5P4Ka inh inactive and HP1b chromo inh inactive.
`Cc1oc2ccccc2c1CC(=O)NCCCN(C)C` gave JMJD2A Tudor inactive, PLK1 PBD block inactive, G9a inh 50.1µM, PI5P4Ka inh inactive, HP1b chromo inh inactive and BAZ2B block inconclusive.
Screening O=C(CN1CCc2ccccc2C1)Nc1cccc(S(=O)(=O)N2CCCC2)c1 returned JMJD2A Tudor inconclusive, PLK1 PBD block inactive, G9a inh 3.98µM, PI5P4Ka inh inactive and HP1b chromo inh inconclusive.
Screening COc1ccc(Cl)cc1NC(=O)CSc1nc(-c2ccco2)cc(C(F)(F)F)n1 returned JMJD2A Tudor inactive, G9a inh inactive, HP1b chromo inh inactive and BAZ2B block inactive.

From PubChem
